A selection: hits, their analogues and other compounds. The true share with any hit is near 22%.
LmPK inhibitor: inhibitors of Leishmania mexicana pyruvate kinase. Q27686. Potency, µM (doses to about 57.5 µM), actives largely listed as inhibitors. purified LmPK, Kinase-Glo ATP luminescence, 1 h. AID 1721. 0.37% of 290,000 active
Target sequence (Q27686 whole entry, looked up): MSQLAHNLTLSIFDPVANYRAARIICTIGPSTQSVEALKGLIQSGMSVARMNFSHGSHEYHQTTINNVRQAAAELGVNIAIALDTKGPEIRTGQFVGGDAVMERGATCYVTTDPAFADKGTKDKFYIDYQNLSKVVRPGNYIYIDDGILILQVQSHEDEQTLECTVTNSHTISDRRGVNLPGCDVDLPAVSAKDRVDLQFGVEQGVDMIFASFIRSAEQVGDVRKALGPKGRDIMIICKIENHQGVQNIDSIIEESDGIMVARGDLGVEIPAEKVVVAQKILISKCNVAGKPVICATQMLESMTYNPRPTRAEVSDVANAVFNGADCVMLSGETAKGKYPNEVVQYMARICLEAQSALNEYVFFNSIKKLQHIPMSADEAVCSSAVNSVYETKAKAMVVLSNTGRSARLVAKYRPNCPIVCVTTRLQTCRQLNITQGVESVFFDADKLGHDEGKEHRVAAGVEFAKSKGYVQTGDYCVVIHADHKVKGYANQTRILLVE
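In 50 mM imidazole pH 7.2 with 7 mM MgCl2, LmPK (0.1 nM) turned over PEP (0.5 mM) and ADP (0.1 mM) for 1 h at room temperature. Luciferase read-out of ATP.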
Pf growth 96h: P. falciparum growth inhibition at 96 hours; P. falciparum luciferase reporter growth, 96 h; Potency, µM (highest dose often 28.7 µM), hits mostly inhibitors; 6.9% of 320,000 active; AID 504834
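Two parasite generations (96 h, 37 C, 5% CO2) of compound exposure in infected erythrocytes (0.05% parasitemia, 2% hematocrit). Luciferase-reporter P. falciparum; decreased luminescence indicates inhibited growth, aimed at apicoplast-acting delayed death.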
Shiga toxin inh: inhibitors of Shiga toxin in Vero cells | Vero cells, Shiga toxin protein synthesis inhibition reporter | inhibition, % at 38.7 µM | 9.2% of 290,000 active | AID 2315; in the data active means inhibition mostly above about 28%, no sharp cut-off; inactive means mostly below about 43%
CHX counter: counter-screen hit for Shiga toxin inhibitors, cycloheximide. cell reporter, cycloheximide protein synthesis inhibition counterscreen. max response, %. 12% of 300,000 active; in the data active means max response mostly above about 13%, no sharp cut-off; inactive means mostly below about 14%; further: read at 38.3 µM for the half of the compounds with a filed dose
Pf growth 48h: P. falciparum growth inhibition at 48 hours (one generation). 5.9% of 310,000 active. P. falciparum luciferase growth in erythrocytes, 48 h. Potency, µM (titrated, usually from 28.7 µM), hits mostly inhibitors
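Firefly luciferase activity from engineered P. falciparum reports growth; inhibitors lower the luminescent signal. Cultures contained 2% hematocrit erythrocytes at 0.1% final parasitemia.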
Each line names hits and unclear results; the compound was inactive in the other large screens. Unless noted, the call rests on the fitted dose curve; in most records, active means well fitted inhibition curve with a large enough effect; inconclusive means small, poorly fitted or top-dose-only effect, or another doubt; inactive means no such curve, though single readings can be large or run the other way.

O=C(CSc1ccc([N+](=O)[O-])cn1)Nc1cc(C(F)(F)F)ccc1N1CCOCC1	Pf growth 48h 5.2µM
CC(=O)NNC(=O)c1cc2c3ccccc3n(C)c2s1	none
O=C(Nc1nc2ccccc2n1CCN1CCOCC1)c1cn(-c2ccccc2)nc1-c1ccccc1	Pf growth 96h inconclusive, Pf growth 48h 10.4µM
Cc1ccc(N(C(=O)c2cnccn2)C(C(=O)NC2CCCCC2)c2ccc(O)cc2)cc1 (stereo not drawn)	Pf growth 48h inconclusive
FC(F)(F)c1cnc(Sc2ncn[nH]2)c(Cl)c1	none
Cc1cccnc1NC(=O)NC(=O)c1ccc(C(C)(C)C)s1	Shiga toxin inh 63, CHX counter 38, Pf growth 48h inconclusive
Cc1cccc(Oc2coc3cc(OC(=O)c4cccs4)ccc3c2=O)c1	Shiga toxin inh 50.4, CHX counter 28.9
Cc1ccccc1NC(=O)C(=O)NCc1ccccn1	CHX counter 27
COc1ccc(-c2cc(=O)[nH]c(NCc3ccccc3)n2)cc1	none (no result: Pf growth 96h)
Cc1cnc(C(=O)NC2CC(C)(C)Cc3c2cnn3-c2cccc(F)c2)cn1 (stereo not drawn)	Pf growth 96h inconclusive
COc1ccccc1Nc1nn2c(=O)c3ccc(C(=O)N4CCCC(C)C4)cc3nc2s1 (stereo not drawn)	Pf growth 48h 8.3µM
O=C(Nc1cccc(NC(=O)c2cccs2)c1)c1ccco1	none
Fc1ccccc1CCNCc1cccc2ccccc12	CHX counter 17.8
COc1ccccc1NC(=O)N(Cc1ccco1)Cc1cc2cccc(C)c2[nH]c1=O	Pf growth 96h 13.1µM, Pf growth 48h inconclusive
COc1cc2nc(N3CCN(C(=O)C4COc5ccccc5O4)CC3)nc(N)c2cc1OC (stereo not drawn)	Pf growth 96h 3.7µM, Pf growth 48h 4.65µM
CC(C(=O)Nc1ccc(S(=O)(=O)N2CCCCC2)cc1)N1CCN(c2ccccn2)CC1 (stereo not drawn)	none
CCOC(=O)N1CCN(Cc2ccc(OCC(O)CN3CCCCC3)cc2)CC1 (stereo not drawn)	Pf growth 96h inconclusive
CCOc1ccc2nc(NC(=O)COC)sc2c1	CHX counter 34.1
N#Cc1ccccc1Cn1cc(C(=O)c2ccccc2F)c2ccccc21	none
Cc1cccc(Nc2nc(N)nc(-c3oc4ccccc4c3C)n2)c1	Shiga toxin inh 89.1, CHX counter 53.3, Pf growth 48h inconclusive
CC(C)CNc1nc(N)c([N+](=O)[O-])c(NCC2CCCO2)n1 (stereo not drawn)	Pf growth 96h 12µM, Pf growth 48h inconclusive
CC(C)CCN1C(=O)c2ccc(C(=O)Nc3ccccn3)cc2C1=O	none
Nc1ccc2nc(-c3ccc(Cl)cc3)[nH]c2c1	Pf growth 96h inconclusive, Shiga toxin inh 97, CHX counter 62 (no result: Pf growth 48h)
COc1ccc(-n2nnnc2SC(C)C(N)=O)cc1 (stereo not drawn)	Pf growth 96h 11.7µM
CCNC(=S)Nc1cc2oc3ccccc3c2cc1OC	none
C=C[C@@]1(C)C[C@H](OC(=O)CSC(C)(C)CNC(=O)[C@@H](N)C(C)C)[C@@]2(C)C(C)CC[C@@]3(CCC(=O)[C@@H]32)[C@H](C)[C@H]1O (stereo partly drawn)	Pf growth 48h 1.07µM (no result: LmPK inhibitor, Shiga toxin inh, CHX counter)
Cn1c(=O)c2c(nc(NCc3cccnc3)n2Cc2ccccc2Cl)n(C)c1=O	Pf growth 96h inconclusive, Pf growth 48h inconclusive
O=S(=O)(c1c(F)cccc1F)N1CCN(C(=S)NCc2ccc3c(c2)OCO3)CC1	Pf growth 96h 2.08µM, Pf growth 48h 2.08µM
CCCC(=O)Nc1cc(S(=O)(=O)N(CC)CC)ccc1Cl	Pf growth 96h inconclusive
Cc1cccc(NC(=O)Nc2ccc(Oc3c(F)c(F)c(F)c(F)c3F)cc2)c1	Pf growth 96h 7.4µM, Pf growth 48h inconclusive
CN(c1ccccc1)S(=O)(=O)c1nnc(NC(=O)c2ccco2)s1	Pf growth 96h 3.7µM
CC(C)NCC(O)c1ccc(N)c(C#N)c1 (stereo not drawn)	Pf growth 96h 12µM (no result: LmPK inhibitor, Shiga toxin inh, CHX counter)
COc1ccc2no[n+]([O-])c2c1	none
COc1cc2cc3c(N)c(C(=O)NCc4ccco4)sc3nc2cc1OC	Shiga toxin inh 54, CHX counter 16, Pf growth 48h inconclusive
Cc1cc(Cl)ccc1OC(C)C(=O)Nc1ccc(C(=O)Nc2ccccc2C(=O)O)cc1 (stereo not drawn)	none
COc1ccc(C(CNC(=O)c2cccc(S(=O)(=O)Nc3ccccc3OC)c2)N2CCCC2)cc1 (stereo not drawn)	Pf growth 96h 13µM, Pf growth 48h inconclusive (no result: LmPK inhibitor, Shiga toxin inh, CHX counter)
CN(C)C1(CNC(=O)C2CCN(S(=O)(=O)c3c(Cl)cccc3Cl)CC2)CCCCC1	Pf growth 48h inconclusive (no result: LmPK inhibitor, Shiga toxin inh, CHX counter)
O=C(CSc1ncccn1)NCc1ccccc1Cl	Shiga toxin inh 68, CHX counter 50
c1ccc(COc2ccc(OCCCN3CCCCC3)cc2)cc1	Shiga toxin inh 53.1, CHX counter 31.9 (no result: Pf growth 48h)
COC(=O)c1cc(S(=O)(=O)N(Cc2ccccc2)C(C)(C)C)c[nH]1	Pf growth 96h inconclusive
Cc1c(-c2ccccc2)[n+](=O)c(-c2ccc(Br)cc2)c(C)n1[O-]	none
O=C1c2ccc(Cl)cc2S(=O)(=O)c2cccc(C(=O)N3CCC(Cc4ccccc4)CC3)c21	none (no result: LmPK inhibitor, Shiga toxin inh, CHX counter)
CC1Cc2nc(SCC(=O)Nc3nccs3)n(Cc3ccccc3)c(=O)c2S1 (stereo not drawn)	Pf growth 96h 1.5µM, Pf growth 48h 3.3µM
CS/C(Nc1cc(Cl)ccc1Cl)=C(/C#N)C(=O)c1ccco1	LmPK inhibitor 22.4µM, Pf growth 96h 5.86µM, Pf growth 48h 3.29µM
CCCn1c(SCC(=O)N(C)CC(=O)Nc2ccc(C)cc2)n[nH]c1=O	Pf growth 96h inconclusive (no result: LmPK inhibitor, Shiga toxin inh, CHX counter)
Cc1cc(C)cc(NC(=O)C(=O)NCc2ccccn2)c1	none
O=C1NC(=S)N/C1=C\c1ccc(N2CCOCC2)cc1	CHX counter 28
COC(=O)[C@@H](NC(=O)CCc1nnc(-c2ccsc2)o1)C(C)C	CHX counter 50
CSc1ccc(CNc2ccc(C)cc2)cc1	Shiga toxin inh 80, CHX counter 36
COc1cc(C2C(C#N)=C(N)Oc3cc(N)ccc32)cc(OC)c1OC (stereo not drawn)	Pf growth 96h inconclusive
CC(=O)Nc1ccc2nc(-c3ccco3)[nH]c2c1	Shiga toxin inh 87, CHX counter 35
Cc1ccc2oc(C(=O)N(CCO)Cc3ccccc3)c(C)c2c1	none
COCCn1c(C)cc(C(=O)CSc2nc3ccccc3s2)c1C	CHX counter 80
COc1ccc2nc(N3CCN(C(=O)C4COc5ccccc5O4)CC3)sc2c1 (stereo not drawn)	none (no result: LmPK inhibitor, Shiga toxin inh, CHX counter)
CC(C)(C)c1ccc(C(=O)NCCOc2ccccc2)cc1	Pf growth 96h 9.28µM, CHX counter 26.1
C=CCc1cc(/C=C2/NC(=S)NC2=O)cc(OC)c1O	none
COc1ccc(Nc2nc(-c3sc(C)nc3C)cs2)cc1	CHX counter 13.0
Cc1nc2ccc(NS(=O)(=O)c3ccc(Br)cc3)cc2s1	Pf growth 96h inconclusive (no result: LmPK inhibitor, Shiga toxin inh, CHX counter)
CC#CCN1c2ccccc2[C@]23C[C@@H](C(=O)OC)N(S(=O)(=O)c4ccc(OC)cc4)C2=NC(C(=O)OC)=C(C(=O)OC)[C@H]13	none (no result: Pf growth 96h, Shiga toxin inh, CHX counter, Pf growth 48h)
CC(NCC(O)COc1ccc2ccccc2c1)c1ccccc1 (stereo not drawn)	Pf growth 96h 9.3µM, Pf growth 48h 9.3µM
O=C1c2cccnc2C(=O)N1Cc1ccc(S(=O)(=O)N2CCN(c3ccccc3)CC2)cc1	none

Screening results as filed in PubChem.
